Assay [1] relates to Tyrosine-protein kinase ABL1 (Homo sapiens), P00519 [T315I]. As to conditions: at 1 µM.
In assay [2] the test system is Tyrosine-protein kinase ABL1 (Homo sapiens), P00519 [Y253F]. As to conditions: at 0.1 µM.
For assay [3] the test system is unchanged. As to conditions: at 1 µM.
The target of assay [4] is Tyrosine-protein kinase ABL1 (Homo sapiens) (UniProt P00519). As to conditions: at 0.1 µM.
For assay [5] the target is unchanged. Particulars: at 1 µM.
The target in assay [6] is ALK tyrosine kinase receptor (Homo sapiens) (UniProt Q9UM73). As to conditions: at 0.1 µM.
The target is the same in assay [7]. Particulars: at 1 µM.
For assay [8], the target named is Tyrosine-protein kinase ABL2 (Homo sapiens) (UniProt P42684). As to conditions: at 0.1 µM.
For assay [9] the target is unchanged. As to conditions: at 1 µM.
Assay [10] addresses Tyrosine-protein kinase receptor UFO (Homo sapiens) (UniProt P30530). Particulars: at 0.1 µM.

Our source for the inhibition values is ChEMBL document CHEMBL1961873, “Compounds: GSK PKIS; Assays: Nanosyn kinase panel” (2012).

The term inhibition denotes the relative decrease from the control value, in per cent.

Tyrosine-protein kinase receptor UFO (Homo sapiens), sequence (P30530 whole entry): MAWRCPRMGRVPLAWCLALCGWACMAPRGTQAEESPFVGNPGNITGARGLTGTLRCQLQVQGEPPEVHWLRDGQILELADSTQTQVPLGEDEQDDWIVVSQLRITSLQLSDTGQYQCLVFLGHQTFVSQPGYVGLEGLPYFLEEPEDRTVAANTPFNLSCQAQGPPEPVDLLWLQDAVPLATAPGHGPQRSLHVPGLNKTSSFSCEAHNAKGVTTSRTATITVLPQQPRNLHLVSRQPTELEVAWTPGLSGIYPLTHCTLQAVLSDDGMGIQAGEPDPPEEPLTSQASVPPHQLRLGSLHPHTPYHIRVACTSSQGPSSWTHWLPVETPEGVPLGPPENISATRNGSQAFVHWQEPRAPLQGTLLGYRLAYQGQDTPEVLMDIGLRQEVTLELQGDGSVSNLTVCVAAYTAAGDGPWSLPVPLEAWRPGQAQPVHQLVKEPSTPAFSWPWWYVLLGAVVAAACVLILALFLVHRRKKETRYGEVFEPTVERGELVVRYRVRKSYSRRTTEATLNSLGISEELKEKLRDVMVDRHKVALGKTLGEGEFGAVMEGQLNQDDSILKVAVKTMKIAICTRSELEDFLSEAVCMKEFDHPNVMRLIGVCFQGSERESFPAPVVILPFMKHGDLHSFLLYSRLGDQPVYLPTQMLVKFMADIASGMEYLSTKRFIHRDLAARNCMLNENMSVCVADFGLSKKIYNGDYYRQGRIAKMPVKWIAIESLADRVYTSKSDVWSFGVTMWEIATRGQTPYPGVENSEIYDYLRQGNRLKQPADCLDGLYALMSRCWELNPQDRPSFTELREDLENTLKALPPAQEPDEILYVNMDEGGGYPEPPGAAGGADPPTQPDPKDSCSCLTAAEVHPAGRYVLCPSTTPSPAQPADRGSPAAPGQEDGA
ALK tyrosine kinase receptor (Homo sapiens), sequence (Q9UM73 19-1620 limits assumed): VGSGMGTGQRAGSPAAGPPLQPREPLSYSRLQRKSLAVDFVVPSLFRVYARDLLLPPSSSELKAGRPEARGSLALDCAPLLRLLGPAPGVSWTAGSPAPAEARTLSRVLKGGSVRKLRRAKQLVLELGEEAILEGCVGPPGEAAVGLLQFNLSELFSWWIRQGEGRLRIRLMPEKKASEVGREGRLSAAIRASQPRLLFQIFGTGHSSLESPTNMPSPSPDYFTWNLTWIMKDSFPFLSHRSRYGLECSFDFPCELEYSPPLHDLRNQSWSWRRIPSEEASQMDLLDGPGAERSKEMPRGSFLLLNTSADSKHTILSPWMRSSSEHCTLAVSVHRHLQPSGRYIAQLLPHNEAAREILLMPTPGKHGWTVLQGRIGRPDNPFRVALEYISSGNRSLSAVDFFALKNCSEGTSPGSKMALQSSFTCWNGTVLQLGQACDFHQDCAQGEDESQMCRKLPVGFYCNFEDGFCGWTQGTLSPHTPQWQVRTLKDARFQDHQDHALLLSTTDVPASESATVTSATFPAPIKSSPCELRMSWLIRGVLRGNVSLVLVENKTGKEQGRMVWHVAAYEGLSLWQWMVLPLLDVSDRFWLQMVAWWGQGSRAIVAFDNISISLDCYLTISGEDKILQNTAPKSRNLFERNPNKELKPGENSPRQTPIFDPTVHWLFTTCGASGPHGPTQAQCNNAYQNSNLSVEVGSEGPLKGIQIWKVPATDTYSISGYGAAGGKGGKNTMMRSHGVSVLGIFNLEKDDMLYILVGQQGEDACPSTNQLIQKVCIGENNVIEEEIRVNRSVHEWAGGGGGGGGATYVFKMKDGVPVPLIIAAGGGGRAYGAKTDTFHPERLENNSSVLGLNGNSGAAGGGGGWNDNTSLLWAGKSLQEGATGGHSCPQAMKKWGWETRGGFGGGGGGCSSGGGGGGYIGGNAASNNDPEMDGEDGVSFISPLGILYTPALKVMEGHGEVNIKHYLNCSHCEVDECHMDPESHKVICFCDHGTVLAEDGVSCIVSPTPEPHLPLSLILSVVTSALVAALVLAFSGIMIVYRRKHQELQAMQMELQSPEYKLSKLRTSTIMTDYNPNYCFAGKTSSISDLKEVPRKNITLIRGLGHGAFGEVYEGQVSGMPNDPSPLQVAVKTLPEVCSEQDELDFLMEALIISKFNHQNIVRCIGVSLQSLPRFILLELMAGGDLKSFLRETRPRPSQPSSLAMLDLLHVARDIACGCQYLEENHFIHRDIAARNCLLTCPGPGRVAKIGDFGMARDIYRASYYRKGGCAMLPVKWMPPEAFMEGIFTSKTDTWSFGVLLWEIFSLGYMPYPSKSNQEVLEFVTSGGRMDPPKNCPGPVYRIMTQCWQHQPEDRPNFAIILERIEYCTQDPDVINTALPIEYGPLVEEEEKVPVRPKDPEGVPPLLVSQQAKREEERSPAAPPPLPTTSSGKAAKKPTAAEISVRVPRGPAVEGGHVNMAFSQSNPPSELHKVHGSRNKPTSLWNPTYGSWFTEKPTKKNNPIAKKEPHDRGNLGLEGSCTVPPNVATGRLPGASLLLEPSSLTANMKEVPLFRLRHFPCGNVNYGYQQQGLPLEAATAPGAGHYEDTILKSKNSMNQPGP
Tyrosine-protein kinase ABL2 (Homo sapiens), sequence (P42684 whole entry): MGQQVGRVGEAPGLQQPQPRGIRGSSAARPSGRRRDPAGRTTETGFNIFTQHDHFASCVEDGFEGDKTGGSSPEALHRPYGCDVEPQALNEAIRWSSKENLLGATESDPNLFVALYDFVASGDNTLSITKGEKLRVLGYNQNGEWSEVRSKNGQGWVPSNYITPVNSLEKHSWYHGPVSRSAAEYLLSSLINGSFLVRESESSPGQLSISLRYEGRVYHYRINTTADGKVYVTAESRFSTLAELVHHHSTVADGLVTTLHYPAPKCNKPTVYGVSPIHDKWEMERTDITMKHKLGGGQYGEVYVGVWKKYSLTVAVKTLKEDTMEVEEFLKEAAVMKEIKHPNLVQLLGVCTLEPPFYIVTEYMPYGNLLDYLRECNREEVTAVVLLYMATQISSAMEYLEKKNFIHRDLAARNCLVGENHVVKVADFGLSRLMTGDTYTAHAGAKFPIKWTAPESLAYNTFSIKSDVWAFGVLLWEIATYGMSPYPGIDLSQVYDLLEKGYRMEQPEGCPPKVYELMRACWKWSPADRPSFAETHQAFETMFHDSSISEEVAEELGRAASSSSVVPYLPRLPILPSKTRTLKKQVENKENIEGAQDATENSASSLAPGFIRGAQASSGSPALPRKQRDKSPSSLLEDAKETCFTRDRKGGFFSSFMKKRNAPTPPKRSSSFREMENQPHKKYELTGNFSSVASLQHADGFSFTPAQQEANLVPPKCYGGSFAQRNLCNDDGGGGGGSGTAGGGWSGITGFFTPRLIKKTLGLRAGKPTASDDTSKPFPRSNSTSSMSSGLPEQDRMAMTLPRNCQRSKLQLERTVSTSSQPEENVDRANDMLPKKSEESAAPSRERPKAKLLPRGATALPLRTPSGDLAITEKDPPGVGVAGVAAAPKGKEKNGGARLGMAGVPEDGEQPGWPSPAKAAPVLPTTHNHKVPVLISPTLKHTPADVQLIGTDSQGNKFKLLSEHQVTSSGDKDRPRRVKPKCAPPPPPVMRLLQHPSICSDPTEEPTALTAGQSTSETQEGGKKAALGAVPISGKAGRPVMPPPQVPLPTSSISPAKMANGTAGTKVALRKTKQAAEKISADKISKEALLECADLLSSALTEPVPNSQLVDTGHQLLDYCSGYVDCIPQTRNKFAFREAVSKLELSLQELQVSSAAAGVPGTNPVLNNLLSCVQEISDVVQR

On to `Nc1nccc(-c2c(-c3ccc(F)cc3)nn3cc(C(F)(F)F)ccc23)n1`, for which the inhibition in assay [1] is 1.21%; in assay [2] it was 1.01%; in assay [3] it was -0.43%; in [4] it was 0.6%; in [5], 0.4%; in assay [6], 3.84%. Also, the inhibition in assay [7] was 5.16%; in assay [8] it was 2.16%; in [9] it was 3.62%; in assay [10], 0.67%.

In the case of `CCS(=O)(=O)c1ccc(OC)c(Nc2nccc(N(C)c3ccc4c(C)n[nH]c4c3)n2)c1`, the inhibition in assay [1] was 15%; in [2] it was 66.4%; in assay [3] it was 92.3%; in assay [4], 58%; in assay [5], 78.5%; in [6] it was 4.29%. Moreover, the inhibition in assay [7] is 12.4%; in assay [8] it was 42%; in assay [9], 73.9%; in [10], -6.66%.

Turning to `Cc1ccc(NC(=O)CC2CC2)cc1-c1ccc(C(=O)NCC2CC2)cc1`, the inhibition was determined as 2.68% in assay [1]; 5.1% in [2]; 5.33% in assay [3]; 6.36% in [4]; 8.53% in [5]; 1.68% in [6]. For the same molecule, the inhibition in assay [7] is 3.58%; in assay [8], 8.79%; in assay [9], 7.68%; in assay [10], -3.14%.

`NS(=O)(=O)c1ccc(Nc2cc(-c3cccc(O)c3)n[nH]2)cc1`: the inhibition in [1] was found to be 7.24%; in [2], 6.94%; in assay [3], 11.8%; in [4], 5.23%; in [5], 11.4%; in assay [6], 3.58%. Besides, the inhibition in assay [7] came out at 7.98%; in assay [8], 5.93%; in [9], 6.81%.

In the case of `O=C1Nc2ccc(-c3cccnc3)cc2C1=Cc1cc(Br)c(O)c(Br)c1`, the inhibition turned out to be 2.94% in assay [1]; 5.16% in [2]; 7.7% in assay [3]; 3.97% in assay [4]; 8.78% in assay [5]; 4.13% in [6]. Moreover, the inhibition is 9.22% in assay [7], 3.5% in assay [8], 5.72% in assay [9] and -3.55% in assay [10].

Regarding `N#Cc1c(NC(=O)c2ccccc2F)sc2c1CCCC2`, the inhibition in assay [1] is 0.12%; in [2] it was -0.24%; in [3], 0.05%; in [4], 0.07%; in assay [5], 1.47%; in assay [6], -1.14%. Also, the inhibition in assay [7] was 1.02%; in assay [8] it was -0.22%; in [9], 1.82%; in assay [10] it was 1.78%.

In the case of `CN(C)C(=O)O[C@@H]1CN[C@@H](C#Cc2cc3ncnc(Nc4ccc(OCc5cccc(F)c5)c(Cl)c4)c3s2)C1`, the inhibition was -0.07% in assay [1]; 1.53% in assay [2]; 3.44% in assay [3]; 1.35% in [4]; 6.2% in [5]; 1.27% in [6]. Moreover, the inhibition in assay [7] is 1.3%; in assay [8], 1.71%; in [9], 8.08%; in assay [10], -0.96%.

Consider `COc1cc2ncnc(Nc3ccc4c(cnn4Cc4ccccc4)c3)c2cc1OC`, for which the inhibition in assay [1] is 7.47%; in [2], 2.86%; in assay [3], 4.15%; in assay [4], 3.47%; in [5], 3.36%; in assay [6] it was 1.67%. The inhibition in assay [7] is 3.06%; in [8], 0.85%; in assay [9], 4.75%; in [10] it was -3.79%.

On to `COc1cc2ncn(-c3cc(OCc4ccccc4S(C)(=O)=O)c(C#N)s3)c2cc1OC`, for which the inhibition in [1] is 32.6%; in assay [2] it was 13.8%; in assay [3], 48.8%; in [4] it was 9.66%; in [5] it was 49%; in assay [6], 4.25%. The inhibition in assay [7] came to 9.85%; in assay [8], 4.77%; in assay [9], 18%.

On to `Cc1ccc(C(=O)NC2CC2)cc1-c1ccc2[nH]ncc2c1`, for which the inhibition in [1] was 2.89%; in [2], -1.37%; in assay [3], 0.48%; in assay [4], -0.56%; in assay [5], 0.77%; in assay [6], -1.6%. The inhibition in assay [7] is -1.66%; in [8], -1.18%; in [9], 0.73%; in assay [10], 3.54%.

Turning to `Cc1cc(O)cc(C)c1/C=C/c1cncc(C(=O)N(C)C)c1`, the inhibition in assay [1] is 1.49%; in [2], 2.53%; in [3], 14.2%; in assay [4], 6.26%; in [5] it was 17.9%; in assay [6], 1.7%. Besides, the inhibition in assay [7] was 3.57%; in assay [8] it was 4.85%; in [9] it was 12%; in assay [10], -0.49%.

For `Cc1nc(-c2ccccc2)n2nc(NCCCN3CCOCC3)ncc12`, the inhibition came to 7.48% in assay [1]; 1.75% in assay [2]; 3.67% in assay [3]; 5.87% in assay [4]; 5.41% in assay [5]; 2.79% in [6]. Also, the inhibition is 4.11% in assay [7], 2.85% in assay [8], 4.35% in assay [9] and -1.08% in assay [10].

As for `CCn1c(-c2nonc2N)nc2c(C#CC(C)(C)O)nc(OCCNC)cc21`, the inhibition in assay [1] came to 4.21%; in [2] it was 1.69%; in [3], 4.64%; in [4] it was 4.99%; in assay [5], 5.14%; in assay [6] it was 2.7%. Further, the inhibition in [7] was 3.58%; in [8], 1.91%; in assay [9], 4.33%; in assay [10], -7.46%.

Turning to `NC(=O)c1cccc(Nc2nccc(Nc3cccc(F)c3)n2)c1`, the inhibition in [1] amounted to 17.1%; in assay [2], 12.8%; in assay [3], 63.8%; in [4], 11.6%; in assay [5] it was 55.6%; in assay [6] it was 0.23%. In addition, the inhibition was 10.1% in [7], 11.5% in assay [8], 51.9% in assay [9] and -1.82% in assay [10].

On to `NS(=O)(=O)c1ccc(N/N=C2\C(=O)Nc3ccc(Cl)cc32)cc1`, for which the inhibition in assay [1] is 11.8%; in [2] it was 1.42%; in assay [3], 11.1%; in assay [4], 2.16%; in [5], 10.6%; in assay [6], 1.16%. For the same molecule, the inhibition in assay [7] was 5.53%; in assay [8], 5.17%; in assay [9], 11.6%; in assay [10] it was -1.64%.

On to `FC(F)(F)c1ccc(-c2nn3ncccc3c2-c2ccnc(Nc3ccc4c(c3)OCCO4)n2)cc1`, for which the inhibition is 9.38% in assay [1]; 0.98% in [2]; 7.07% in assay [3]; 5.3% in [4]; 13.7% in assay [5]; -1.39% in assay [6]. The inhibition in [7] is 1.59%; in assay [8] it was 5.58%; in assay [9] it was 9.47%; in assay [10], 8.69%.

For `NS(=O)(=O)c1cccc(Nc2cc(-c3ccc(F)cc3)n[nH]2)c1`, the inhibition was found to be 9% in [1]; 4.2% in assay [2]; 17% in [3]; 3.39% in assay [4]; 12.4% in assay [5]; 1.3% in assay [6]. Besides, the inhibition in assay [7] was 2.54%; in assay [8], 3.38%; in assay [9], 9.78%; in assay [10] it was -0.57%.

As for `COc1cc(Nc2nccc(-c3cnn4ncccc34)n2)cc(OC)c1`, the inhibition stood at 40.3% in [1]; 13.7% in [2]; 59.6% in [3]; 9.67% in assay [4]; 62.7% in assay [5]; 5.68% in assay [6]. Besides, the inhibition in assay [7] was found to be 44.8%; in [8], 10.5%; in [9], 69.6%; in assay [10], 2%.

For the molecule `NS(=O)(=O)c1ccc(NC=C2C(=O)Nc3ccc4ncsc4c32)cc1`, the inhibition in [1] is 61.6%; in assay [2], 10.6%; in assay [3], 48.7%; in assay [4] it was 7.95%; in assay [5], 44.8%; in assay [6] it was 7.33%. Further, the inhibition in [7] is 32.2%; in [8] it was 5.56%; in [9] it was 31.4%; in assay [10] it was -4.15%.

As for `Nc1nccc(-c2c(-c3ccc(F)cc3)ncn2CCCN2CCOCC2)n1`, the inhibition in assay [1] was found to be 3.9%; in [2] it was 3.98%; in assay [3], 6.6%; in [4] it was 2.4%; in assay [5], 7.25%; in [6], 2.67%. Further, the inhibition was 4.91% in [7], 2.67% in assay [8], 0.55% in assay [9] and -5.59% in assay [10].
